Experimental data published in PubChem BioAssay (Tox21).
Values joined by “and” are separate entries in the source; they are usually repeats but may differ in a detail not shown here. Identical values can stand only once. Inconclusive results are not listed. Active and inactive are the calls of the source. The call rests on the fitted dose curve; in most records, active means well fitted curve in the direction sought with a large enough effect in the repeat runs; inconclusive means weak or mixed curves; inactive means no such curve, though single readings can be large; an effect the other way counts as inactive or inconclusive.

Experiments:
[1] = qHTS RealTime-Glo MT Cell Viability Assay in HepG2 cells - 40 hour (AID 1224870); further: nearly all actives have a fitted effect of over 50% in size
Procedure, shortened: (§1)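 Real-time viability: cells seeded at 600 per well together with NanoLuc and cell-permeant prosubstrate, compounds added after 5 h incubation. Luminescence tracked at 0, 8, 16, 24, 32 and 40 h of exposure.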

[2] = A CellTox Green Cytotoxicity Assay to monitor cytotoxicity in HEK293 cells - 40 hour (AID 1224871); further: nearly all actives have a fitted effect of over 45% in size
Procedure, shortened: (§2)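 Nonlytic real-time cytotoxicity: HEK293 + CellTox Green reagent plated, 5 h preincubation, pintool compound addition (23 nL in DMSO), 37 C for 40 h, fluorescence measured at successive time points.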

[3] = qHTS RealTime-Glo MT Cell Viability Assay in HEK293 cells - 16 hour (AID 1224872); further: top concentration of the series differs between compounds; nearly all actives have a fitted effect of over 50% in size
Procedure, shortened: (§3)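 Homogeneous bioluminescent viability format in HEK293 cells (600 cells/well). Following 5 h at 37 C/5% CO2, 23 nL compound was pintooled; the signal was measured repeatedly during 40 h incubation.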

[4] = qHTS RealTime-Glo MT Cell Viability Assay in HepG2 cells - 8 hour (AID 1224873); further: nearly all actives have a fitted effect of over 55% in size
Procedure, shortened: as §1

[5] = qHTS RealTime-Glo MT Cell Viability Assay in HEK293 cells - 40 hour (AID 1224874); settings: RealTime-Glo luminescence; max response: stronger effect = lower value; further: nearly all actives have a fitted effect of over 50% in size
Procedure, shortened: (§4)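 Cells were seeded together with NanoLuc luciferase and a prosubstrate that viable cells reduce to a luciferase substrate. After a 5 h incubation at 37 C/5% CO2, compounds were added and luminescence was measured repeatedly during 40 h of treatment.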

[6] = A CellTox Green Cytotoxicity Assay to monitor cytotoxicity in HEK293 cells - 24 hour (AID 1224875); further: series mostly up to about 77 µM; nearly all actives have a fitted effect of over 45% in size
Procedure, shortened: as §2

[7] = A CellTox Green Cytotoxicity Assay to monitor cytotoxicity in HepG2 cells - 16 hour (AID 1224876); further: nearly all actives have a fitted effect of over 45% in size
Procedure, shortened: (§5)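 Read-out is fluorescence of a cyanine dye excluded from live cells that stains DNA of dead HepG2 cells, with signal proportional to cytotoxicity. Plates were read at 0, 8, 16, 24, 32 and 40 h after compound addition.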

[8] = qHTS RealTime-Glo MT Cell Viability Assay in HepG2 cells - 32 hour (AID 1224877); further: nearly all actives have a fitted effect of over 55% in size
Procedure, shortened: (§6)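 Cell number in HepG2 cultures estimated from NanoLuc luminescence generated by metabolic reduction of a prosubstrate by living cells. The homogeneous, nonlytic format allowed repeated reads at 0, 8, 16, 24, 32 and 40 h of compound exposure.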

[9] = A CellTox Green Cytotoxicity Assay to monitor cytotoxicity in HepG2 cells - 24 hour (AID 1224878); further: nearly all actives have a fitted effect of over 45% in size
Procedure, shortened: as §5

[10] = A CellTox Green Cytotoxicity Assay to monitor cytotoxicity in HepG2 cells - 40 hour (AID 1224879); further: nearly all actives have a fitted effect of over 40% in size
Procedure, shortened: as §5

[11] = qHTS RealTime-Glo MT Cell Viability Assay in HEK293 cells - 0 hour (AID 1224880)
Procedure, shortened: as §4

[12] = A CellTox Green Cytotoxicity Assay to monitor cytotoxicity in HEK293 cells - 32 hour (AID 1224881); further: nearly all actives have a fitted effect of over 40% in size
Procedure, shortened: as §2

[13] = A CellTox Green Cytotoxicity Assay to monitor cytotoxicity in HepG2 cells - 0 hour (AID 1224882); further: nearly all actives have a fitted effect of over 35% in size
Procedure, shortened: as §5

[14] = A CellTox Green Cytotoxicity Assay to monitor cytotoxicity in HepG2 cells - 32 hour (AID 1224883); further: nearly all actives have a fitted effect of over 50% in size
Procedure, shortened: as §5

[15] = A CellTox Green Cytotoxicity Assay to monitor cytotoxicity in HEK293 cells - 8 hour (AID 1224884); further: nearly all actives have a fitted effect of over 35% in size
Procedure, shortened: as §2

[16] = qHTS RealTime-Glo MT Cell Viability Assay in HepG2 cells - 16 hour (AID 1224885); further: nearly all actives have a fitted effect of over 50% in size
Procedure, shortened: as §6

[17] = qHTS RealTime-Glo MT Cell Viability Assay in HEK293 cells - 24 hour (AID 1224886)
Procedure, shortened: as §3

[18] = qHTS RealTime-Glo MT Cell Viability Assay in HEK293 cells - 8 hour (AID 1224887)
Procedure, shortened: as §4

[19] = A CellTox Green Cytotoxicity Assay to monitor cytotoxicity in HEK293 cells - 16 hour (AID 1224888); further: nearly all actives have a fitted effect of over 35% in size
Procedure, shortened: as §2

[20] = qHTS RealTime-Glo MT Cell Viability Assay in HepG2 cells - 0 hour (AID 1224889); further: nearly all actives have a fitted effect of over 50% in size
Procedure, shortened: as §6
On the % scale 0 is the no-effect control and ±100 the full control effect.

O=C(O)Cc1ccc(CCNS(=O)(=O)c2ccc(Cl)cc2)cc1
inactive: Potency [1] | Potency [2] | Potency [3] | Potency [4] | max response [5] -1.15% | Potency [6] | Potency [7] | Potency [8] | Potency [9] | Potency [10] | Potency [11] | Potency [12] | Potency [13] | Potency [14] | Potency [15] | Potency [16] | Potency [17] | Potency [18] | Potency [19] | Potency [20]

CC(C)CCCC(C)N (configuration not stated)
inactive: Potency [1] | Potency [2] | Potency [3] | Potency [4] | max response [5] 5.83% | Potency [6] | Potency [7] | Potency [8] | Potency [9] | Potency [10] | Potency [11] | Potency [12] | Potency [13] | Potency [14] | Potency [15] | Potency [16] | Potency [17] | Potency [18] | Potency [19] | Potency [20]

CC(=O)OCC(CCn1cnc2cnc(N)nc21)COC(C)=O
inactive: Potency [1] | Potency [2] | Potency [3] | Potency [4] | max response [5] -0.0813% | Potency [6] | Potency [7] | Potency [8] | Potency [9] | Potency [10] | Potency [11] | Potency [12] | Potency [13] | Potency [14] | Potency [15] | Potency [16] | Potency [17] | Potency [18] | Potency [19] | Potency [20]

CCN(Cc1ccncc1)C(=O)C(CO)c1ccccc1 (configuration not stated)
inactive: Potency [1] | Potency [2] | Potency [3] | Potency [4] | max response [5] 5.99% | Potency [6] | Potency [7] | Potency [8] | Potency [9] | Potency [10] | Potency [11] | Potency [12] | Potency [13] | Potency [14] | Potency [15] | Potency [16] | Potency [17] | Potency [18] | Potency [19] | Potency [20]

COc1cc(C(=O)N2CCCCCCC2)cc(OC)c1OC
inactive: Potency [1] | Potency [2] | Potency [3] | Potency [4] | max response [5] 9.63% | Potency [6] | Potency [7] | Potency [8] | Potency [9] | Potency [10] | Potency [11] | Potency [12] | Potency [14] | Potency [15] | Potency [16] | Potency [17] | Potency [18] | Potency [19] | Potency [20]

Nc1c[n+](N2CCOCC2)no1
inactive: Potency [1] | Potency [2] | Potency [3] | Potency [4] | max response [5] 0.673% | Potency [6] | Potency [7] | Potency [8] | Potency [9] | Potency [10] | Potency [11] | Potency [12] | Potency [14] | Potency [15] | Potency [16] | Potency [17] | Potency [18] | Potency [19] | Potency [20]

CC1(C)C(O)C(C)(C)C1O (configuration not stated)
inactive: Potency [1] | Potency [2] | Potency [3] | Potency [4] | max response [5] 0.527% | Potency [6] | Potency [7] | Potency [8] | Potency [9] | Potency [10] | Potency [11] | Potency [12] | Potency [13] | Potency [14] | Potency [15] | Potency [16] | Potency [17] | Potency [18] | Potency [19] | Potency [20]

O=C1NC(=O)[C@@]2(CCOc3ccc(F)cc32)N1
inactive: Potency [1] | Potency [2] | Potency [3] | Potency [4] | max response [5] 10% | Potency [6] | Potency [7] | Potency [8] | Potency [9] | Potency [10] | Potency [11] | Potency [13] | Potency [14] | Potency [15] | Potency [16] | Potency [17] | Potency [18] | Potency [19] | Potency [20]

CC(C)=CCCC(C)CC(=O)O (configuration not stated)
inactive: Potency [1] | Potency [2] | Potency [3] | Potency [4] | max response [5] 2.41% | Potency [6] | Potency [7] | Potency [8] | Potency [9] | Potency [10] | Potency [11] | Potency [14] | Potency [15] | Potency [16] | Potency [17] | Potency [18] | Potency [19] | Potency [20]

Oc1ccc(C2CNCCc3c2cc(O)c(O)c3Cl)cc1 (configuration not stated)
inactive: Potency [1] | Potency [2] | Potency [3] | Potency [4] | max response [5] -10.9% | Potency [6] | Potency [7] | Potency [8] | Potency [10] | Potency [11] | Potency [12] | Potency [13] | Potency [14] | Potency [15] | Potency [16] | Potency [17] | Potency [18] | Potency [19] | Potency [20]

CC(C(=O)O)c1ccc(CC2CCCC2=O)cc1 (configuration not stated)
inactive: Potency [1] | Potency [2] | Potency [3] | Potency [4] | max response [5] -1.24% | Potency [6] | Potency [7] | Potency [8] | Potency [10] | Potency [11] | Potency [13] | Potency [14] | Potency [15] | Potency [16] | Potency [17] | Potency [18] | Potency [20]

Cc1sccc1Br
inactive: Potency [1] | Potency [2] | Potency [3] | Potency [4] | max response [5] 6.36% | Potency [6] | Potency [7] | Potency [8] | Potency [9] | Potency [10] | Potency [12] | Potency [13] | Potency [14] | Potency [15] | Potency [16] | Potency [17] | Potency [18] | Potency [20]

O=C1CCCCCCCCCCCN1
inactive: Potency [1] | Potency [2] | Potency [3] | Potency [4] | max response [5] 0.14% and 1.61% | Potency [7] | Potency [8] | Potency [9] | Potency [10] | Potency [11] | Potency [12] | Potency [13] | Potency [14] | Potency [15] | Potency [16] | Potency [17] | Potency [18] | Potency [19] | Potency [20]

C=CCS(=O)(=O)O
inactive: Potency [1] | Potency [2] | Potency [3] | Potency [4] | max response [5] 0.443% | Potency [6] | Potency [7] | Potency [8] | Potency [9] | Potency [10] | Potency [11] | Potency [13] | Potency [14] | Potency [15] | Potency [16] | Potency [17] | Potency [18] | Potency [19] | Potency [20]
